In PubChem BioAssay AID2685 (National Center for Advancing Translational Sciences (NCATS), 2010):
The whole screen tested about 320,000 compounds, of which about 2,100 (0.66%) were called active. Inconclusive results (about 53%) are left out. The call rests on the fitted dose curve; in most records, active means well fitted inhibition curve with a large enough effect in the signal ratio, with a control signal flat (not every such curve was filed as active); inconclusive means small, poorly fitted or top-dose-only effect, or effect the other way, or a change in a side signal; inactive means flat fitted curve, though single readings scatter; the % refers to the signal ratio. Only a selection was taken, and actives are over-represented in it overall.

Assay: qHTS Assay for Lipid Storage Modulators in Drosophila S3 Cells;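 on cell number change: cells counted by Cell Tracker Red CMTPX staining in the red channel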; on lipid storage change, negative = inhibition: on the % scale 0 is the no-effect control and ±100 the full control effect
Details: BODIPY lipid droplet fluorescence, 18-24 h, cells fed with added oleic acid; cell number change: measured here: cell count max response; series mostly up to 46.1 µM; lipid storage change, negative = inhibition: at the top concentration
Method in brief: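 Drosophila S3 cells loaded with oleic acid (400 uM, as added) and compounds at several concentrations; lipid droplets imaged by 488-nm laser-scanning cytometry, 500–530 nm intensity and object ratio to cell channel. Percent activity normalized to 20 uM Triacsin C.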
Potency means the concentration at half of the fitted maximal effect.

Row | SMILES | lipid storage change, negative = inhibition | cell number change [%] | Potency | outcome
1 | NC(=O)C(Cc1ccccc1)N1C(=O)c2ccccc2C1=O (stereo not drawn) | -19.5% (inactive) | -7.43 |  | 
2 | O=C(N[C@@H](CO)C(=O)NCc1ccccc1)c1ccc(C(F)(F)F)cc1 | 5.11% (inactive) | 23.3 |  | 
3 | COc1cccc(CN2CCSCC2)c1 | -2.92% (inactive) | 8.55 |  | 
4 | COc1ccc(OC)c(S(=O)(=O)N2CCC(C(=O)N3CCN(Cc4ccccc4)CC3)CC2)c1 |  | -36.9 | 8.2 µM (active) | 
5 | Cc1ccc(C(C)(C)C)cc1S(=O)(=O)N1CCC(C(=O)N2CCN(c3ccc(O)cc3)CC2)CC1 |  | -13.6 | 3.66 µM (active) | 
6 | CCOC(=O)C1CCN(CCC(=O)Nc2ccc(Br)c(C)c2)CC1 | -7.09% (inactive) | 0.794 |  | 
7 | CC1Sc2ccc(S(=O)(=O)NCCc3ccccc3)cc2NC1=O (stereo not drawn) |  | -2.36 |  | inactive
8 | Cc1cc2c(cc(C(=O)OC(C(=O)NC3CCCCC3)C(C)C)n2C)o1 (stereo not drawn) |  | -21.3 | 1.46 µM (active) | 
9 | COc1ccc(S(=O)(=O)NCCc2c[nH]c3ccc(Cl)cc23)cc1 |  |  | 20.6 µM (active) | 
10 | COc1ccc(C(C(=O)NC2CCCC2)N(C(=O)c2snc(C(N)=O)c2N)c2cc(C)ccc2OC)cc1OC (stereo not drawn) |  | -1.28 |  | inactive
11 | Cc1ccc(Nc2nc(C(=O)N3CCC(C(=O)NCCN4CCOCC4)CC3)cs2)cc1 |  |  |  | inactive
12 | Cc1cc(C)n(-c2ccc(Cl)c(C(=O)Nc3ccc(OC(F)(F)F)cc3)n2)n1 | 19.9% (inactive) | 14.5 |  | 
13 | COc1ccc(C)cc1NC(=O)C(=O)NCc1ccncc1 |  | 1.5 |  | inactive
14 | CC(C(=O)NC1CCCC1)N(c1ccc(Oc2ccccc2)cc1)S(C)(=O)=O (stereo not drawn) | 15.3% (inactive) | 11.4 |  | 
15 | CCCCn1c(N)c(N(CC)C(=O)c2ccccc2C(F)(F)F)c(=O)[nH]c1=O | 85.7% (inactive) | -2.38 |  | 
16 | CN(CC(=O)Nc1ccc(Cl)c(Cl)c1)C(=O)CNC(=O)Cc1ccccc1 | 19% (inactive) | -4.02 |  | 
17 | CCN1C(=O)/C(=C\c2ccc(-c3cccc(C(=O)OC)c3)o2)SC1=Nc1ccc(C(=O)O)cc1 |  | -21.2 | 6.51 µM (active) | 
18 | COc1cccc(N2C(N)=NC(N)=NC2(C)C)c1 | -15.5% (inactive) | -1.01 |  | 
19 | O=C1CSC(c2cccnc2)N1c1ccc(Cl)cc1 (stereo not drawn) | -4.47% (inactive) | -17.2 |  | 
20 | Cc1c(C(=O)NC(C)C)c(-c2ccccc2)nn1-c1ccccc1 | 6.49% (inactive) | -7.38 |  | 

Row | SMILES | lipid storage change, negative = inhibition | cell number change [%] | Potency | outcome
21 | CCOc1cc(N2CCOCC2)c(OCC)cc1NC(=O)Cn1[nH]c(=O)c2ccccc2c1=O | 5.54% (inactive) | 7.32 |  | 
22 | CC1(c2ccccc2)CC(c2ccccc2)=Nc2ccccc2N1 (stereo not drawn) | 2.96% (inactive) | 1.92 |  | 
23 | CCOc1ccccc1N1CC(C(=O)Nc2ccccc2N2CCCC2)CC1=O (stereo not drawn) |  |  |  | inactive
24 | CN(C(=O)CCn1c(=S)oc2ccccc21)c1ccc(F)cc1 | 7.47% (inactive) | 7.52 |  | 
25 | CCO[C@@H]1OC(C(=O)N2CCN(Cc3ccc4c(c3)OCO4)CC2)=C[C@H](c2csc3ccccc23)[C@H]1CCCO | 1.93% (inactive) | -13 |  | 
26 | Cc1ccc(S(=O)(=O)N2CCN(S(=O)(=O)c3ccc(C)cc3)C3OCCOC32)cc1 (stereo not drawn) |  | -0.0898 |  | inactive
27 | COc1cc(CNCCSc2nnnn2C)cc(Br)c1OCc1ccccc1 | 7.07% (inactive) | -4.04 |  | 
28 | Cc1ccc(C(=O)Nc2cccc(C(=O)O)c2)cc1 | -0.691% (inactive) | -13.9 |  | 
29 | COc1ccccc1/C=C/C(C)=O | 0.161% (inactive) | 3.8 |  | 
30 | O=S(=O)(c1cccc(C(F)(F)F)c1)N1CCCC1c1cccnc1 (stereo not drawn) | 9.53% (inactive) | 4.77 |  | 
31 | CCOc1ccc(/C=C2/Sc3ccc(C(=O)N4CCOCC4)cc3N(C)C2=O)cc1OC |  | -3.07 | 20.6 µM (active) | 
32 | COc1ccc(C(C)(C)C)cc1NC(=O)c1cc(S(=O)(=O)N(C)C)ccc1N1CCCC1 |  | -23.6 | 18.4 µM (active) | 
33 | CCn1cc(C(=O)NCC(OC)OC)c(=O)c2cc(S(=O)(=O)N3CCOCC3)ccc21 | 11.9% (inactive) |  |  | 
34 | CC(C)(C)Nc1c(-c2ccc(O)cc2)nc2ccc(Cl)cn12 | -6.34% (inactive) | 20.8 |  | 
35 | COC(=O)COc1ccc(S(=O)(=O)N2CCc3ccccc3C2)cc1 |  | 22.6 | 7.31 µM (active) | 
36 | COc1ccccc1NC(=O)/C(C#N)=C/c1cccnc1 |  | 14.4 |  | inactive
37 | Oc1nc(Nc2ccc(F)cc2)sc1/C=C1\C=Nc2ccccc21 | -6.38% (inactive) | -4.17 |  | 
38 | CCCC(=O)Oc1c(S(=O)(=O)c2ccc(C)cc2)c(C)nn1C(C)(C)C | -0.57% (inactive) | 23.9 |  | 
39 | N/C(=N\OC(=O)C12CC3CC(CC(C3)C1)C2)c1ccncc1 | -5.89% (inactive) | -16.5 |  | 
40 | O=C(NCc1cccs1)NC1CCCCC1 | -1.33% (inactive) | 3.84 |  | 

Row | SMILES | lipid storage change, negative = inhibition | cell number change [%] | Potency | outcome
41 | COc1cc(C(=O)NCCc2ccc(F)cc2)c([N+](=O)[O-])cc1OC |  |  |  | inactive
42 | CC1=NN(Cc2ccccc2)C(=O)C1 | -22.5% (inactive) | 11.6 |  | 
43 | Cc1ccn(CC(C)C(=O)O)n1 (stereo not drawn) | 0.546% (inactive) | 3.92 |  | 
44 | CC(C)c1nc2ccccc2n1CCC(=O)O |  | -4.05 | 16.4 µM (active) | 
45 | O=S(=O)(c1ccc2c(c1)N(Cc1ccc(Cl)cc1)C1CCCN21)N1CCOCC1 (stereo not drawn) | 7.79% (inactive) | -5.65 |  | 
46 | CN(C)S(=O)(=O)c1ccc(N2CCCC2)c(C(=O)Nc2ccccc2F)c1 | 14.2% (inactive) | 25.2 |  | 
47 | CN(C)S(=O)(=O)c1ccc(C(=O)NCCOc2ccc(F)cc2)cc1 |  | 5.77 | 18.4 µM (active) | 
48 | CCOC(=O)C(NC(=O)c1ccc(F)cc1)(Nc1sc2c(c1C(N)=O)CCC2)C(F)(F)F (stereo not drawn) | 7.93% (inactive) | -0.472 |  | 
49 | COc1ccccc1NC(=O)C(C)NS(=O)(=O)c1ccc(Cl)cc1 (stereo not drawn) |  | 10.9 | 6.51 µM (active) | 
50 | CNC(=O)COC(=O)c1c2c(nc3ccccc13)CCC2 | 0.527% (inactive) | -0.369 |  | 
51 | COc1ccc(C(=O)CSc2nnc(C3CC3)n2N)cc1 |  | -1.83 |  | inactive
52 | COc1ccc(C(C(=O)NC2CCCC2)N(Cc2cccnc2)C(=O)Cc2cccs2)c(OC)c1 (stereo not drawn) |  | -10.9 | 7.31 µM (active) | 
53 | COC(=O)CN(c1cccc(C(C)=O)c1)S(C)(=O)=O | 8.86% (inactive) | -12.6 |  | 
54 | COc1ccc(-n2ncc3c(NCc4cccnc4)ncnc32)cc1 | -11.6% (inactive) | -6.4 |  | 
55 | COc1ccc(OC)c(Nc2nc3nonc3nc2N2CCCC(C)C2)c1 (stereo not drawn) | 10.9% (inactive) | 7.7 |  | 
56 | O=C(NCCNC1CCCCC1)c1ccco1 | 10.1% (inactive) | 17.5 |  | 
57 | N#C/C(=C\c1ccc(-c2ccccc2C(=O)O)o1)c1nc2ccccc2[nH]1 | -14.4% (inactive) | -1.22 |  | 
58 | CC(=O)CCc1oc2ccc(C)cc2c1-c1ccccc1 | 20.7% (inactive) | 1.81 |  | 
59 | CC(Oc1cc2oc(=O)c3c(c2cc1Cl)CCC3)C(=O)N1C[C@H]2C[C@@H](C1)c1cccc(=O)n1C2 (stereo partly drawn) | -5.06% (inactive) | 18.9 |  | 
